This is an account of results in PubChem BioAssay (NCI).

Test in all cases: NCI-60 one-dose screen, 48 h (100 = growth as untreated, 0 = no growth, -100 = all killed)
One test concerns HCT-15 colon. Particulars: 10 µM unless noted.
The subject of the next test is HT29 colon. The following applies: 10 µM unless noted.
A further test has as its system SNB-75 CNS. Particulars: 10 µM unless noted.
Another test relates to SNB-19 CNS. The following applies: 10 µM unless noted.
The next test has as its system U251 CNS. Particulars: 10 µM unless noted.
A further test deals with PC-3 prostate. The following applies: 10 µM unless noted.
A further test concerns SK-MEL-5 melanoma. The following applies: 10 µM unless noted.
For the next test, the system named is UACC-62 melanoma. Particulars: 10 µM unless noted.
The next test has as its system LOX IMVI melanoma. Particulars: 10 µM unless noted.
A further test has as its system SK-MEL-28 melanoma. Particulars: 10 µM unless noted.
The next test deals with SK-MEL-2 melanoma. Particulars: 10 µM unless noted.
In a further test the test system is EKVX NSCLC. Particulars: 10 µM.
A further test relates to SN12C renal. The following applies: 10 µM unless noted.
Another test has as its system UO-31 renal. The following applies: 10 µM unless noted.
The subject of another test is TK-10 renal. Particulars: 10 µM unless noted.
The next test concerns ACHN renal. The following applies: 10 µM unless noted.
In another test the test system is A498 renal. The following applies: 10 µM unless noted.
The subject of the next test is CCRF-CEM leukemia. Particulars: 10 µM.
For the next test, the system named is MOLT-4 leukemia. Particulars: 10 µM unless noted.
The next test concerns CAKI-1 renal. The following applies: 10 µM unless noted.

About 83,000 compounds went through this panel and 20% of them were active in at least one assay; those are over-represented in the sample as a whole.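 Percent growth is the endpoint: 0 to 100 indicates growth inhibition (40 means 60% inhibition), 0 means no net growth, and negative values indicate cell death.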 A number with no mark means an inactive call. Calls of active or inactive are those of the source. Rule for the calls: active = growth percent below 10; inactive = the rest.

Take `O=C1N/C(=N\c2nnc(-c3ccc(O)cc3)s2)S/C1=C\c1ccccc1O`: the growth in the test on HCT-15 colon was 93.3%; in the test on HT29 colon it was 115%; in the test on SNB-75 CNS, 78.5%; in the test with SNB-19 CNS it was 93.8%; with U251 CNS it was 101%; in the test on PC-3 prostate, 87%. Further, the growth was 99.7% with SK-MEL-5 melanoma; 97.6% with UACC-62 melanoma; 93% in the test with LOX IMVI melanoma; 106% with SK-MEL-28 melanoma; 103% in the test with SK-MEL-2 melanoma; 101% with EKVX NSCLC. The growth with SN12C renal was 93.2%; in the test with UO-31 renal, 72.4%; in the test with TK-10 renal, 97.9%; in the test with ACHN renal it was 97.8%; in the test on A498 renal, 107%; with CCRF-CEM leukemia, 95.8%. The growth in the test with MOLT-4 leukemia is 100%.

As for `NNC(=O)CNc1ccc2ccccc2c1`, the growth in the test on HCT-15 colon is 110%; with HT29 colon it was 106%; with SNB-75 CNS it was 104%; in the test on SNB-19 CNS, 109%; in the test on U251 CNS it was 101%; with PC-3 prostate, 98%. The growth is 101% in the test on SK-MEL-5 melanoma; 98.8% with UACC-62 melanoma; 96% with LOX IMVI melanoma; 125% in the test with SK-MEL-28 melanoma; 98.7% with SK-MEL-2 melanoma; 105% in the test on EKVX NSCLC. Also, the growth in the test with SN12C renal was 104%; in the test on UO-31 renal, 70.9%; in the test on TK-10 renal, 119%; with ACHN renal it was 101%; in the test with A498 renal, 107%; in the test with CCRF-CEM leukemia it was 101%. Moreover, the growth with MOLT-4 leukemia was 83.6%.

Regarding `COc1ccccc1CNCCCN1C(=O)c2ccc3c4c(ccc(c24)C1=O)C(=O)N(CCCNCc1ccccc1OC)C3=O`, the growth with HCT-15 colon was -69.2% (active); in the test with HT29 colon, -59.5% (active); in the test with SNB-75 CNS, -95.7% (active); in the test with SNB-19 CNS, -68.8% (active); in the test with U251 CNS, -89.5% (active); with PC-3 prostate, -59.9% (active). Also, the growth is -100% (active) in the test with SK-MEL-5 melanoma; -72.5% (active) in the test on UACC-62 melanoma; -63.1% (active) with LOX IMVI melanoma; -90.6% (active) with SK-MEL-28 melanoma; -80.5% (active) with SK-MEL-2 melanoma; -63.6% (active) in the test with EKVX NSCLC. Further, the growth with SN12C renal is -78.2% (active); in the test with UO-31 renal it was -84% (active); in the test with TK-10 renal it was -77.9% (active); with ACHN renal it was -46.8% (active); with CAKI-1 renal it was -29.1% (active); with CCRF-CEM leukemia, -12.7% (active). For the same compound, the growth with MOLT-4 leukemia was -37% (active).

On to `N#CCCCCCCCCCCC#N`, for which the growth is 99.4% in the test on HCT-15 colon; 95.7% in the test with HT29 colon; 103% in the test on SNB-75 CNS; 109% in the test on SNB-19 CNS; 105% in the test with U251 CNS; 95.8% with PC-3 prostate. Further, the growth in the test on SK-MEL-5 melanoma is 110%; in the test with UACC-62 melanoma it was 101%; in the test on LOX IMVI melanoma it was 99.4%; in the test on SK-MEL-28 melanoma, 111%; with SK-MEL-2 melanoma, 108%; in the test with EKVX NSCLC, 97%. Moreover, the growth is 105% in the test with SN12C renal; 92.9% in the test on UO-31 renal; 92.4% in the test with TK-10 renal; 107% in the test with ACHN renal; 95.2% with CAKI-1 renal; 97.5% in the test with CCRF-CEM leukemia. Also, in the test on MOLT-4 leukemia, the growth is 105%.

For the compound `COc1ccc(CNCCCN2C(=O)c3ccc4c5c(ccc(c35)C2=O)C(=O)N(CCCNCc2ccc(OC)c(OC)c2OC)C4=O)c(OC)c1OC`, the growth in the test on HCT-15 colon is -63.7% (active); with HT29 colon it was -76.4% (active); with SNB-75 CNS, -96.8% (active); in the test on SNB-19 CNS, -79.5% (active); with U251 CNS it was -94.2% (active); with PC-3 prostate it was -71.9% (active). Moreover, the growth is -97.9% (active) with SK-MEL-5 melanoma; -78.4% (active) in the test on UACC-62 melanoma; -84.7% (active) in the test on LOX IMVI melanoma; -92.9% (active) in the test with SK-MEL-28 melanoma; -88.4% (active) in the test on SK-MEL-2 melanoma; -77.2% (active) with EKVX NSCLC. The growth in the test with SN12C renal was -90.8% (active); in the test with UO-31 renal, -91.5% (active); in the test with TK-10 renal it was -84.7% (active); in the test with ACHN renal it was -90.3% (active); with CAKI-1 renal it was -52.5% (active); in the test with CCRF-CEM leukemia, -34% (active). In the test on MOLT-4 leukemia, the growth is -43.9% (active).

In the case of `O=C(N/N=C/c1ccccc1Cl)c1cccc2ccccc12`, the growth in the test with HCT-15 colon was 102%; in the test on HT29 colon, 105%; in the test on SNB-75 CNS, 83.1%; in the test with SNB-19 CNS, 98.3%; with U251 CNS, 98.4%; in the test on PC-3 prostate, 99.6%. The growth is 104% in the test with SK-MEL-5 melanoma; 99.8% in the test with UACC-62 melanoma; 103% in the test with LOX IMVI melanoma; 95.4% with SK-MEL-28 melanoma; 108% with SK-MEL-2 melanoma; 99.6% in the test with EKVX NSCLC. The growth with SN12C renal is 94.9%; with UO-31 renal, 91.5%; in the test with TK-10 renal it was 113%; in the test with ACHN renal, 105%; in the test on A498 renal, 85.4%; in the test on CCRF-CEM leukemia, 88.3%. In the test on MOLT-4 leukemia, the growth is 112%.

With `COC1NC(Cl)=C(C#N)C(C#N)(C#N)C1(C)C` (configuration not stated), the growth with HCT-15 colon is 121%; in the test with HT29 colon it was 108%; in the test with SNB-75 CNS, 105%; with SNB-19 CNS it was 115%; with U251 CNS it was 105%; in the test with PC-3 prostate, 122%. For the same compound, the growth in the test on SK-MEL-5 melanoma was 111%; with UACC-62 melanoma, 98.9%; in the test on LOX IMVI melanoma, 98.7%; with SK-MEL-28 melanoma, 124%; in the test with SK-MEL-2 melanoma it was 99.1%; in the test with EKVX NSCLC it was 86.4%. Further, the growth in the test with SN12C renal was 104%; in the test on UO-31 renal, 85.5%; with TK-10 renal, 113%; in the test on ACHN renal, 105%; in the test on A498 renal it was 110%; in the test on CCRF-CEM leukemia, 109%. For the same compound, the growth with MOLT-4 leukemia is 89.2%.

For `Cc1ccc(S(=O)(=O)Nc2cccc(Cn3c(=O)[nH]c4ccc(Oc5ncccn5)cc4c3=O)c2)cc1`, the growth in the test on HCT-15 colon is 91%; in the test with HT29 colon it was 65.1%; with SNB-75 CNS, 78.9%; with SNB-19 CNS it was 57.4%; in the test with U251 CNS it was 79.1%; in the test on PC-3 prostate, 52%. Moreover, the growth in the test with SK-MEL-5 melanoma was 53.8%; in the test on UACC-62 melanoma, 34.7%; in the test on LOX IMVI melanoma it was 64.5%; with SK-MEL-28 melanoma, 66.7%; with SK-MEL-2 melanoma, 55%; in the test on EKVX NSCLC, 86.6%. Further, the growth is 86.5% in the test on SN12C renal; 74.2% in the test on UO-31 renal; 105% with TK-10 renal; 87.7% in the test on ACHN renal; 77.8% in the test on A498 renal; 65.9% in the test on CCRF-CEM leukemia. Also, the growth in the test with MOLT-4 leukemia is 64.5%.
